Data on five compounds can be found in PubChem BioAssay.

The nature of assay [1]: LFS_MB_P medulloblastoma growth inhibition, cell-based, chromothripsis tumors, cisplatin or BGB combos (AID 1671449).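 Further: cells exposed for 96 hours; 0% = vehicle DMSO and 100% = killing by high DMSO.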 The settings on record: LFS_MB_P medulloblastoma cells.
Assay [2] in a line: HDN33 neuroblastoma growth inhibition, cell-based, chromothripsis tumors, cisplatin or BGB combos (AID 1671450).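 Further: cells exposed to compound for four days; 0% = vehicle DMSO and 100% = cell killing by high DMSO.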 The settings on record: HDN33 neuroblastoma cells, stronger effect = higher value.
A short description of assay [3]: ICB984 medulloblastoma cell growth inhibition, synergistic combos for chromothripsis tumors, cisplatin or BGB combos (AID 1671451; call rule not given here;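 further: cells exposed for 96 hours before readout; 0% = vehicle DMSO and 100% = killing by high DMSO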). The settings on record: ICB984 medulloblastoma cells, drug combinations, stronger effect = higher value.
A short description of assay [4]: LFS_MB_1R medulloblastoma cell growth inhibition, synergistic combos for chromothripsis tumors, cisplatin or BGB combos (AID 1671452).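 Further: cells exposed for 96 hours before readout.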 The settings on record: LFS_MB_1R medulloblastoma cells, stronger effect = higher value.
A short description of assay [5]: HTB85 osteosarcoma cell growth inhibition, synergistic combos for chromothripsis tumors, BGB or cisplatin IC20 combos (AID 1671453).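 Further: cells exposed for 96 hours before readout; 0% = vehicle DMSO and 100% = high DMSO killing control.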 The settings on record: HTB85 osteosarcoma cells, drug combinations, stronger effect = higher value.
Assay [6] can be described thus: CRL2098 osteosarcoma cell growth inhibition, synergistic combos for chromothripsis tumors, BGB or cisplatin IC20 combos (AID 1671454).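 Further: cells exposed for 96 h before readout; 0% = vehicle DMSO and 100% = killing by high DMSO.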 The settings on record: CRL2098 osteosarcoma cells, drug combinations, stronger effect = higher value.
The nature of assay [7]: HD-MB03 medulloblastoma cell growth inhibition, synergistic combos for chromothripsis tumors, BGB or cisplatin IC20 combos (AID 1671455; in the data active means inhibition above about 83%;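 further: 0% = vehicle DMSO and 100% = high DMSO as cytotoxic control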). The settings on record: HD-MB03 medulloblastoma cells, stronger effect = higher value.
Assay [8] can be described thus: UWB1.289 ovarian carcinoma cell growth inhibition, synergistic combos for chromothripsis tumors, BGB or cisplatin combos (AID 1671456).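 Further: cells exposed to compound for four days; 0% = vehicle DMSO and 100% = killing by high DMSO.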 The settings on record: UWB1.289 ovarian carcinoma cells, stronger effect = higher value.
A short description of assay [9]: LFS_MB_2R medulloblastoma cell growth inhibition, synergistic combos for chromothripsis tumors, cisplatin combos (AID 1671457).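 Further: cells exposed to compound for four days before readout.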 The settings on record: LFS_MB_2R medulloblastoma cells, stronger effect = higher value.
Assay [10] in a line: MDA-MB-436 breast carcinoma cell growth inhibition, synergistic combos for chromothripsis tumors, BGB or cisplatin combos (AID 1671458; call rule not given here;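 further: cells exposed for 96 hours; 0% = vehicle DMSO and 100% = killing by high DMSO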). The settings on record: MDA-MB-436 breast carcinoma growth inhibition, drug combinations, stronger effect = higher value.
Assay [11] is described as follows: UWB1.289_BRCA1 ovarian cancer growth, cell-based, BGB or cisplatin combinations (AID 1671459). The settings on record: UWB1.289 BRCA1 ovarian carcinoma, drug combinations, stronger effect = higher value.
The nature of assay [12]: human astrocyte viability loss, single and combined drugs, cytotoxicity control for chromothriptic childhood tumor combination screen, cell-based, BGB or cisplatin IC20 combos (AID 1671460).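 Further: cells exposed to compounds for 96 hours before viability readout; 0% = vehicle and 100% = killing control.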 The settings on record: Human astrocytes, drug combinations, stronger effect = higher value.
Assay [13] in a line: growth inhibition of BT084 medulloblastoma cells, cell-based, ICGC_MB145, cisplatin and BGB IC40 combos (AID 1671461).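 Further: cells exposed to drugs for 96 hours; 0% = vehicle DMSO and 100% = high DMSO full killing control.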 The settings on record: drug combinations, stronger effect = higher value.
Assay [14] can be described thus: growth inhibition of RCMB18 medulloblastoma cells, cell-based, cisplatin and BGB IC40 combos (AID 1671462).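 Further: cells exposed to compound for four days.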 The settings on record: stronger effect = higher value.
Assay [15] is described as follows: growth inhibition of CRL1545 osteosarcoma cells, cell-based, cisplatin and BGB IC20 combos (AID 1671464).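 Further: cells exposed to compound for 96 hours before readout; 0% = vehicle DMSO and 100% = high DMSO killing control.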 The settings on record: stronger effect = higher value.
A short description of assay [16]: antimalarial activity against Dd2 strain (AID 2302;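 active means growth inhibition above 50% at the single 2 µM test dose, taken to imply half-maximal potency below 2 µM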;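 further: 0% = DMSO untreated growth and 100% = chloroquine plus artemisinin killed control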). The settings on record: P. falciparum Dd2 in RBCs, LDH growth readout, 72 h; at 2 µM; stronger effect = higher value.
Assay [17] in a line: HepG2 cytotoxicity, primary screen, cytotoxicity control for P. falciparum antimalarial project, cell-based, ATP luminescence (AID 2303;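 active means inhibition above 50%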;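 further: 0% = DMSO wells and 100% = digitonin-killed cells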). The settings on record: HepG2 viability, 24-48 h, at 10 µM, stronger effect = higher value.
Assay [18] has as its target L-lactate dehydrogenase (Plasmodium falciparum (isolate CDC / Honduras)) (UniProt Q27743). The assay is described as follows: PfLDH activity inhibition – cell lysate, 3D7 strain, counter-screen for P. falciparum growth inhibition project (AID 2304; call rule not given here;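 further: 0% = vehicle and 100% = reference inhibitor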). The settings on record: P. falciparum 3D7 crude extract, LDH APAD/NBT absorbance; at 2 µM; stronger effect = higher value. A general note: The purpose of a counterscreen is to sort out artefacts and off-target activity.

Assay [19] can be described thus: inhibition of 3D7 malaria parasite growth – strain 3D7 (AID 2306; call rule not given here;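 further: 0% = DMSO wells and 100% = chloroquine plus artemisinin control wells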). The settings on record: P. falciparum 3D7 erythrocytic growth, LDH absorbance, 72 h; at 2 µM; stronger effect = higher value.
A short description of assay [20]: circadian clock period modulators, cell-based, LOPAC library, luminescence reporter (AID 2774; call rule not given here;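 further: values are relative to mean of DMSO wells on each plate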). The settings on record: circadian reporter cells, at 7 µM, actives lie on both sides.
Assay [21] in a line: viability rescue of complex I mutant cybrids, primary screen, cell-based, galactose medium, ATP luminescence (AID 1645843;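 active means z-score of at least 1.8 in each of two replicates, scored against plate mean and spread of sample wells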;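 further: positive z means more ATP and so rescue of galactose-driven cybrid death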). The settings on record: complex I mutant cybrid cells, 72 h, stronger effect = higher value.
Where [22] appears, read: measured here: combination with BGB IC40, at 0.05 µM.
Setting [23] is: measured here: with BGB IC20 combination, at 0.5 µM.
[24] abbreviates: measured here: with cisplatin IC20 combination, at 0.5 µM.
Where [25] appears, read: measured here: combination with cisplatin, at 0.5 µM.
[26] abbreviates: measured here: combination with cisplatin, at 5 µM.

In general, inhibition refers to the change of the read-out against control, counted positive when it falls.

SMILES strings stand for the structures. Values joined by “and” are separate entries in the source; they are usually repeats but may differ in a detail not shown here. Identical values can stand only once. Active and inactive are the calls of the source. Unless noted, no stated cut-off is given here; in the data, active means inhibition above about 80%; inactive means the rest.

L-lactate dehydrogenase (Plasmodium falciparum (isolate CDC / Honduras)), sequence (Q27743 whole entry, looked up): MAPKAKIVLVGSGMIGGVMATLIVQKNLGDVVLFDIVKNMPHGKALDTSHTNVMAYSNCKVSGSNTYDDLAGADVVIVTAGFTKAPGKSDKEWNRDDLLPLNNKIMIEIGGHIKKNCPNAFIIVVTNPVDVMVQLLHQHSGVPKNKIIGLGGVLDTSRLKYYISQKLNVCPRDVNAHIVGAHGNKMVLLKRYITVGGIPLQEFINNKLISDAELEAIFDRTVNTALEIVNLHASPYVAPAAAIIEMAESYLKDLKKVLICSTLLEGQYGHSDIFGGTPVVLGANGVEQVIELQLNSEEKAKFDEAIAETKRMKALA

On to `COc1cc(C2c3cc4c(cc3C(O)C3COC(=O)C23)OCO4)cc(OC)c1OC` (stereo not given), for which the inhibition was 9.19% (inactive) in assay [1] (at 0.5 µM, stronger effect = higher value); -13.4% in [1] (measured here: combination with BGB IC20, at 0.005 µM); -36% in assay [1] (measured here: combination with BGB IC40, at 0.005 µM); 14.5% in assay [1] (setting [22]); -15.6% in assay [1] (measured here: combination with cisplatin, at 0.5 µM, stronger effect = higher value); 45.9% in assay [1] (measured here: combination with cisplatin, at 5 µM, stronger effect = higher value). Besides, the inhibition was 67.6% in assay [2] (BGB combo, at 5 µM); 76.5% (inactive) in assay [2] (at 0.5 µM); 70.5% in assay [2] (cisplatin combo, at 5 µM); 69.9% in assay [2] (setting [23]); 66.6% in assay [2] (setting [24]); 91.8% in [2] (single agent, at 5 µM). The inhibition was 44.2% in assay [3] (BGB IC20 combo, at 0.005 µM); 19.6% in assay [3] (BGB IC40 combo, at 0.005 µM); 10.9% in [3] (BGB IC40 combo, at 0.05 µM); -21.6% (inactive) in assay [3] (at 0.5 µM); 7.4% in assay [3] (cisplatin combo, at 0.05 µM); -22.1% in assay [3] (cisplatin combo, at 0.5 µM). Moreover, the inhibition was 19.8% in assay [3] (cisplatin combo, at 5 µM); 19.6% in assay [3] (measured here: 5 uM single agent, at 5 µM); 38.7% (inactive) in assay [4] (at 0.5 µM); 42.5% in assay [4] (setting [22]); 54.6% in assay [4] (setting [25]); 60.9% in assay [4] (setting [26]). Also, the inhibition is 72.2% (inactive) in assay [5] (at 0.5 µM); 55.2% in assay [5] (measured here: with BGB IC20, at 0.5 µM); 54% in assay [5] (measured here: with BGB IC20, at 5 µM); 72.6% in [5] (measured here: with cisplatin IC20, at 0.5 µM); 73% in assay [5] (measured here: with cisplatin IC20, at 5 µM); 89.8% in [5] (single agent, at 5 µM). In addition, the inhibition in [6] (at 0.5 µM) is 38.6% (inactive); in assay [6] (measured here: combination with BGB at IC20, at 0.5 µM), 34.3%; in [6] (measured here: combination with cisplatin at IC20, at 0.5 µM), 46.2%; in [7] (at 0.5 µM), 83.8% (active); in assay [7] (measured here: combo with BGB at IC20, at 0.5 µM), 82.3%; in assay [7] (measured here: combo with cisplatin at IC20, at 0.5 µM), 76.1%. The inhibition in assay [8] (at 0.5 µM) was 44.8% (inactive); in assay [8] (measured here: inhibition with BGB combination, at 0.05 µM) it was 11.9%; in assay [8] (measured here: inhibition with cisplatin combination, at 0.05 µM), 39.3%; in assay [9] (at 0.5 µM) it was 33.5% (inactive); in assay [9] (setting [25]), 48.6%; in assay [9] (setting [26]) it was 47.1%. Moreover, the inhibition was 69.7% (inactive) in assay [10] (at 0.5 µM); 58.4% in [10] (measured here: BGB combination, at 0.5 µM); 53.6% in assay [10] (measured here: BGB combination, at 5 µM); 72.1% in [10] (measured here: cisplatin combination, at 0.5 µM); 74.9% in [10] (measured here: cisplatin combination, at 5 µM); 71.3% in assay [11] (BGB combination, concentration series, at 5 µM). Besides, the inhibition in [11] (at 0.5 µM) was 57.4% (inactive); in assay [11] (cisplatin combination, concentration series, at 5 µM) it was 70.5%; in assay [12] (at 0.5 µM), 85.4% (active); in [12] (measured here: combo with BGB IC20, at 0.5 µM), 85.6%; in assay [12] (measured here: combo with cisplatin IC20, at 0.5 µM), 76.9%; in [13] (at 0.5 µM) it was 45.2% (inactive). For the same compound, the inhibition was 43.7% in [13] (cisplatin combination, at 0.5 µM); 48.4% in assay [13] (cisplatin combination, at 5 µM); 22.9% in [13] (measured here: BGB IC40 combination 0.05 uM, at 0.05 µM); 62.7% in [13] (single agent, at 5 µM); 21.7% (inactive) in assay [14] (at 0.5 µM); 29.2% in [14] (cisplatin combo, at 5 µM). Moreover, the inhibition was 11.1% in assay [14] (measured here: BGB IC40 combination, at 0.05 µM); 20.9% in assay [14] (setting [25]); 18.7% in [14] (single agent, at 5 µM); 74.4% (inactive) in assay [15] (at 0.5 µM); 70.7% in assay [15] (setting [23]); 76.3% in assay [15] (setting [24]). Also, the inhibition was determined as 49.3% in assay [15] (single agent, at 0.05 µM) and 85.7% in assay [15] (single agent, at 5 µM).
In the case of `C#CCOc1ccc(CC(C)NCC(O)c2cccc(C(F)(F)F)c2)cc1` (stereo not given), the growth inhibition was 74% (active) and 84% (active) in assay [16]; 90% (active) and 93% (active) in [19]. Moreover, the inhibition was 5% (inactive) and 28% (inactive) in assay [17]; 1% (inactive) and -2% (inactive) in assay [18].
`CN1CCC23CCCC[C@H]2C1Cc1ccc(O)cc13` (stereo not given in full): the period change in assay [20] is -0.06 h (inactive).
Still for that read-out and setting: the same measure for `CCN1C[C@]2(C)CC[C@H](O)[C@@]34C5C[C@@H]6[C@@H](OC)C[C@@](O)(C5[C@H]6O)[C@@H](CC23)C14` (stereo not given in full): 0.055 h (inactive).
As for `CC(CCCC(C)(C)O)CCNC(C)Cc1ccsc1` (stereo not given), in [21], the z-score is -0.475 (inactive).
